# Screening results as filed in PubChem.
# This excerpt belongs to a sample that is enriched for hits.
# Pf Dd2 inh = blocks in vitro growth of P. falciparum Dd2; P. falciparum Dd2 growth, SYBR Green, 72 h; Potency, µM (doses to about 28.9 µM), for the others: at the top dose activity, negative = inhibition, most hits filed as inhibitors; 4.3% of 120,000 active; active = well fitted inhibition curve with a large enough effect;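 note: plate controls were DMSO vehicle for no effect and reference drug for full effect; nearly all actives have a fitted effect of over 65% in size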
#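 Readout: SYBR Green fluorescence, 485 nm excitation, 535 nm emission, after ~16 h lysis at 37C. Before that, Dd2-infected red cells (2.5% hematocrit) grew 72 h with compound, 29 uM top final concentration.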
# * hit, by the source's call; i = inactive; [ ] = dose if it differs, or a comment. Potency is the fitted concentration of half-maximal effect.
SMILES,Pf Dd2 inh
CCC(=O)N1CCc2oc(C)c(C(=O)N(C)C)c2C1,i
Cc1nn(-c2ccc(C(C)C)cc2)c(C)c1[C@@H]1C=C[C@@H](NC(=O)NC2CCCCC2)C1,10µM*
N#CC1=C(N)N(c2cccc(Cl)c2)C2=C(C(=O)CCC2)C1c1cc(CN2CCOCC2)cs1 (stereo unspecified),10µM*
CCc1ccc(C2=C(C)C(N3CCC(C(=O)Nc4cccc(OC)c4)CC3)=NS2(=O)=O)cc1,i
c1c(CN2CCCN(CCCN3CCCC3)CC2)nn2c1CNCC2,-5%
O=C1N[C@@H]2CCN(C(=O)C3CCCCC3)[C@@H]2C(=O)N1c1ccc(Oc2ccccc2)cc1,-15%[44.1 µM]
COc1cccc([S+](=O)([O-])N2CCn3ncc(C(=O)N4CCOCC4)c3C2)c1,2%
COc1cc(NC(=O)C2CCN(c3nnc(C)c4c(C)n(-c5ccccc5)nc34)CC2)cc(OC)c1,-16%
COC1CCC(C(=O)N2CC(CNc3ccccc3)C3(C2)CN(c2ccccc2)C3)CC1 (stereo unspecified),-9%[44.1 µM]
COc1ccc(-c2noc(-c3ncn4c3COC(c3ccc(F)cc3)C4)n2)cc1OC (stereo unspecified),8.9µM*
CCOC(=O)N1CCN(C(=O)Cn2ncc3c4ccccc4n(Cc4ccc(F)cc4)c3c2=O)CC1,10µM*
Cc1ccc(NC(=O)CSc2nc(C)c(Cc3ccccc3)c(=O)[nH]2)cc1C,-25%
CCCn1c(C)cnc1CC1CCN(C(=O)c2ccccn2)C1 (stereo unspecified),19%
CC(=O)N(C)Cc1ccccc1C(F)(F)F,-2%[44.1 µM]
Cc1ccc(-c2nnc(Nc3ccc(F)cc3)c3ccccc23)cc1S(=O)(=O)N1CCN(C)CC1,10µM*
COC[C@@]12CC[C@@H](N3CCOCC3)C[C@H]1CCN(c1nccc(N)n1)C2,7%
COc1cc(C2C(C(=O)OCC(C)C)=C(C)N=C3SCCC(=O)N32)ccc1OCc1ccccc1 (stereo unspecified),-1%
COc1ccc(C(=O)N[C@@H]2CCC[C@@H]2C(=O)N2CCN(c3cc(C)ccc3C)CC2)cn1,10µM*
Cc1nc(-c2c3n(c(=O)n(CC(=O)Nc4ccccc4Cl)c2=O)CCCC3)no1,7%
Cc1ccc(-c2cc3c(ccn3C)c(C(=O)NCc3cccnc3)n2)cn1,i
COCC(=O)N1CCc2nc(C(C)C)nc(-c3ccc(O)cc3)c2C1,11%
O=C(c1ccc2c(c1)OCCO2)N1CCC(Cn2cc(CCO)nn2)CC1,-27%
CC(C)(Oc1nn(CCN2CCOCC2)c2ccccc12)C(=O)NCc1ccncc1,i
CCn1cc(S(=O)(=O)N2CCn3c(nn(CC4CC4)c3=O)C2)cn1,-7%
Cc1ccc(C(=O)N2CC[C@@H]3CN(S(C)(=O)=O)[C@@H]3C2)cc1C,21%
SMILES,Pf Dd2 inh
COc1ccc2[nH]cc(CCNC(=O)CCC[C@H]3NC[C@@H]4C[C@H]3CN(Cc3ccccc3)C4)c2c1,10µM*
CCCS(=O)(=O)N1C[C@@H](Oc2ccccc2)C[C@@H]1C(=O)N1CCOCC1,5%
CC(=O)N1CCn2c(nn(-c3ccc(F)cc3)c2=O)C1,13%[44.1 µM]
CC(=O)N1CCc2c(sc3c2c(=O)n(Cc2ccccc2)c(=O)n3Cc2ccccc2F)C1,i
COc1ccc(CN2CC[C@H]3COC(=O)N3c3cc(C)ccc3C2)cc1,i
O=C(/C=C/c1cn(CC(O)CN2CCCCCC2)c2ccccc12)c1ccccc1 (stereo unspecified),10µM*
O=C1CC2CCN(Cc3ccc(F)cc3)CC2CCN1 (stereo unspecified),4%[44.1 µM]
COc1ccccc1-c1ccc(CN2CCN(c3ccc(Cl)nn3)C(=O)C2)cc1,-12%
O=C(O)CCC(=O)NC[C@H]1Cn2c(-c3cccc(Cl)c3)cnc2CO1,4%[44.1 µM]
CCN(Cc1cnn(CC)c1)C(=O)c1ccc(N2CC3CC(C2)[C@H]2CCCC(=O)N2C3)nc1 (stereo partly specified),13%
COc1cc(CNC(C)Cn2nc(C)cc2C)ccc1OCCN1CCCC1 (stereo unspecified),3.5µM*
COc1ccc(OCC(=O)Nc2cc(-c3cccc(Cl)c3)nn2-c2ccccc2)cc1,i
COc1ccc(CN2CCC3(CC2)CC(O)CCO3)cc1OC (stereo unspecified),2%
CCOc1ccc(C(=O)Nc2onc3c2CCCC3)cc1,24%
CN(C)c1nc2c(c(=O)[nH]1)CCN(Cc1cccc(Cl)c1)CC2,22%[5.79 µM]
CC1Oc2ccc(NC(=O)c3ccc(F)cc3)cc2CN(Cc2ccc3c(c2)OCO3)C1=O (stereo unspecified),-11%
CCn1nccc1C(=O)N1CCC(Oc2ccccc2)C1 (stereo unspecified),i
COc1ccc(C(=O)N2CCCOCCNC(=O)[C@@H]3CCCC[C@@H]32)cc1F,-23%
COc1ccc(N2CCN(S(=O)(=O)c3cc(Br)cc4c3N(C(=O)C3CC3)CC4)CC2)cc1,i
CN1C(=O)C(c2ccccc2)CC12CCN(C(=O)CN1CCCC1)CC2 (stereo unspecified),6%
CN1CCN(CCCNC(=O)c2cnn(-c3ccccc3)c2C2CCN(C(=O)OC(C)(C)C)CC2)CC1,i
O=C(O)c1ccc2c(c1)N(C(=O)c1ccc(F)cc1)CC2,-8%
O=C(CCc1nnn2c1CN(Cc1ccc(Br)o1)CC2)N1CCCC1,-20%
